Data taken from PubChem BioAssay AID504374 (National Center for Advancing Translational Sciences (NCATS), 2011).
Values joined by “and” are separate entries in the source; they are usually repeats but may differ in a detail not shown here. Equal values may be shown once. Among all 1,500 compounds or so, about 100 (6.7%) were called active. Not shown: some 7% with an inconclusive outcome. Calls follow the shape of the dose curve; as a rule, active = well fitted inhibition curve with a large enough effect; inconclusive = small, poorly fitted or top-dose-only effect, or effect the other way; inactive = flat fitted curve, though single readings scatter. The entries come from a sample that favours actives as a whole.

Molecular target: Runt-related transcription factor 1 (Homo sapiens) + Core-binding factor subunit beta (Homo sapiens) (UniProt Q01196+Q13951)
Assay: qHTS Assay for Compounds Blocking the Interaction Between CBF-beta and RUNX1 for the Treatment of Acute Myeloid Leukemia: Hit Validation; also: nearly all actives have a fitted effect of over 60% in size
Conditions: AlphaScreen CBFb-His/RUNX1-biotin binding; series mostly up to 59.8 µM; activity, negative = inhibition: at the top concentration
Source text: NIH Chemical Genomics Center [NCGC]
NIH Molecular Libraries Probe Production centers Network [MLPCN]
Assay Submitter (PI): Paul Liu
Core Binding Factor (CBF) abnormalities are associated with 20-25% of all acute myeloid leukemias (AML), of which 5-10% are further sub classified as acute myelomonocytic leukemia with eosinophilia, also known as M4Eo in the FAB classification scheme. This subtype of leukemia is usually associated with chromosome 16 inversion (p13:q22). Chromosome 16 inversion results in formation of the fusion oncogene CBFB-MYH11, which encodes the fusion protein CBF-beta-SMMHC.
It has been hypothesized that the interference of CBF-beta and RUNX1 binding could have therapeutic implications for patients with CBF mediated leukemias. We developed a CBF-beta and RUNX1 binding assay in AlphaScreenTM format and optimized it for high throughput screening to search for inhibitors. The goal of this project is to screen MLPCN's compound collection (MLSMR) for identifying the inhibitors of the interaction between CBF-beta and RUNX1 proteins as research probes. If these probes work well in the animal models, the ultimate goal of this project is to development a new drug treatment for this disease.
This assay can not be used to assess how apparent inhibitors interfere with protein binding, and whether inhibitors specifically bind to either protein. Disruption of this protein-protein interaction, through any mechanism, is the intended target activity.
The present data set was run to confirm the activity of hits from the primary screen.
NCGC Assay Protocol Summary:
Step, Parameter, Description
(1) Reagent, 3 uL CBFb-His/RUNX1-biotin mix incubated together for 20 minutes at room temperature (30 nM each)
(2) Compound or control, 23 nL compound stock solution
(3) Incubation, 15 minutes at Room temperature
(4) Reagent, 1 uL 50 ng each of beads (Nickel beads and streptavidin beads)
(5) Incubation, 90 minutes at Room temperature
(6) Detection, Excitation=365 nm Emission=440 nm, Envision reader in AlphaScreenTM mode
Keywords: MLSMR, MLPCN, NIH Roadmap, qHTS, NCGC, Core binding factor, CBF, CBF-beta, Acute myeloid leukemia
% is scaled to controls: 0 for no effect and ±100 for the full control effect; potency is read from the fitted curve at half-maximal effect.

Chain of Runt-related transcription factor 1 (Homo sapiens) + Core-binding factor subunit beta (Homo sapiens) (Q01196 whole entry, looked up): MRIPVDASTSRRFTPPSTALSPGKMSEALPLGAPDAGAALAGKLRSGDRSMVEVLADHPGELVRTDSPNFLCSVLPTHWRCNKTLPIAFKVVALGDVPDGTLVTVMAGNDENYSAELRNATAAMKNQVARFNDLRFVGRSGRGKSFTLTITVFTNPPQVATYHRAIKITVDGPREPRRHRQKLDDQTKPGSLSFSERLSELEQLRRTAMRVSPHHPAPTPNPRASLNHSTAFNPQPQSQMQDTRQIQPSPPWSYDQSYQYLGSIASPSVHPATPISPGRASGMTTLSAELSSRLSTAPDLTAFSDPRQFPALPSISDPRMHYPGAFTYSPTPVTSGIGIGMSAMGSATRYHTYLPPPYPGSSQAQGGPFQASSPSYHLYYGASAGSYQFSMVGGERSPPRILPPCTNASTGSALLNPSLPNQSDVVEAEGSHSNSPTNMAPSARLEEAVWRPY
Chain of Runt-related transcription factor 1 (Homo sapiens) + Core-binding factor subunit beta (Homo sapiens) (Q13951 whole entry, looked up): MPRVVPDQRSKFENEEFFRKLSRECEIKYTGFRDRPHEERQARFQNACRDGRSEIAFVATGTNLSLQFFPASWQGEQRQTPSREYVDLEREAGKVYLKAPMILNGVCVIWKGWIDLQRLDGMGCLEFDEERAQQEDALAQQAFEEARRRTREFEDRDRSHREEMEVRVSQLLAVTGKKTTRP

SMILES | Potency | activity, negative = inhibition
CN(N=O)c1cc(O)ccc1O |  | 1.25% (inactive)
CC(C)[C@@]1(NC(=O)[C@H]2CC3c4cccc5[nH]cc(c45)C[C@H]3N(C)C2)O[C@@]2(O)C3CCCN3C(=O)[C@@H](Cc3ccccc3)N2C1=O (stereo partly drawn) | 25 µM (active) | 
CCCCn1c(O)c(/C=C2/C=CC=N2)c(=O)[nH]c1=O |  | -6.78% (inactive)
Cc1cc(C(=O)Nc2ccccc2)nn1C(C)(C)C |  | 2.7% (inactive)
CC(=O)CC(c1ccccc1[N+](=O)[O-])c1c(O)c2ccccc2oc1=O (stereo not drawn) |  | -0.958% (inactive)
O=C(O)COc1ccccc1/C=C1\C(=O)NC(=O)N(CCC2=CCCCC2)C1=O |  | -8.15% (inactive)
CCCC(=O)c1ccc(CP(=O)(OCC)OCC)o1 |  | -2.26% (inactive)
CCCCc1ccc(C(=O)O)nc1 | 6.31 µM (active) | 
O=c1[nH]c(=S)[nH]c(O)c1N=Nc1cccc(S(=O)(=O)N2CCOCC2)c1 |  | 1.13% (inactive)
COc1ccc(CN2C(=O)NC(=O)/C(=C/c3ccc(OC)c(OC)c3OC)C2=O)cc1 |  | 9.53% (inactive)
CCC(=Nc1cccc(C(F)(F)F)c1)c1c(O)n(C)c(=O)n(C)c1=O |  | 2.46% (inactive)
O=c1[nH]c(=S)[nH]c(O)c1/C=N/N1CCOCC1 |  | 0.395% (inactive)
CNC(=O)Oc1ccc(N(C)C)cc1C(C)C |  | 5.1% (inactive)
CCCCNC(=O)Oc1c(Br)cc2sc(=O)oc2c1Br | 6.12 µM (active) | 
CCn1c(O)c(C=NCCN2CCOCC2)c(=O)[nH]c1=S |  | 6.3% (inactive)
Cc1cc(OC(=O)N(C)C)nc2c1c(C)nn2C |  | -3.55% (inactive)
CCOP(=O)(Cc1cc(C(C)=O)c(C)o1)OCC |  | -7.07% (inactive)
CCC1(C(=O)c2ccc(C)cc2)C2c3ccccc3OC(=O)C21C(=O)O (stereo not drawn) |  | 95.8% (inactive)
O=C1/C(=C\c2cccnc2)N2CCC1CC2 |  | -7.07% (inactive)
CC(=O)Nc1ccc([As](=O)(O)c2ccc([N+](=O)[O-])cc2)cc1 |  | -7.13% (inactive)
O=C(O)CCCCC1SCC2NC(=O)NC21 (stereo not drawn) | 0.0562 µM (active) | 
O=C(OCC1O[C@@H](OC(=O)c2cc(O)c(O)c(O)c2)[C@@H](OC(=O)c2cc(O)c(O)c(O)c2)[C@@H](OC(=O)c2cc(O)c(O)c(O)c2)[C@@H]1OC(=O)c1cc(O)c(O)c(O)c1)c1cc(O)c(O)c(O)c1 (stereo partly drawn) | 0.0631 µM (active) | 
NC(Cc1cc(O)c(O)cc1O)C(=O)O (stereo not drawn) | 2.51 µM (active) | 
Cc1ccc(-n2c(O)c(C=N)c(=O)n(-c3ccc(C)cc3)c2=O)cc1 |  | -1.55% (inactive)
CN(N=O)c1ccc(O)c(O)c1 | 1.26 µM (active) | 

SMILES | Potency | activity, negative = inhibition
CCOC(=O)C(O)(c1ccc(NC(=O)c2ccc(Cl)c(Cl)c2)cc1)C(F)(F)F (stereo not drawn) |  | 5.28% (inactive)
Cc1nc(SCc2c(Cl)cccc2Cl)nc(OC(=O)N(C)C)c1C |  | 2.29% (inactive)
CC(C)C(N)C(=O)OCCOCn1cnc2c(=O)[nH]c(N)nc21 (stereo not drawn) | 0.705 µM (active) | 
O=c1[nH]c(=S)n(-c2ccc(F)cc2)c(O)c1/C=N/N1CCOCC1 |  | 1.42% (inactive)
CCCCCCn1c(O)c(C=Nc2ccccc2N2CCOCC2)c(=O)[nH]c1=S |  | 0.654% (inactive)
C/C=C/CC1(CC)C(=O)NC(=S)NC1=O |  | -1.71% (inactive)
COP(=O)(Cc1ccc(C#N)o1)OC |  | -0.622% (inactive)
CCCCn1c(O)c(C(CC)=NCCCn2ccnc2)c(=O)[nH]c1=O |  | -3.48% (inactive)
CN1CCN(c2nc(N)cc(=O)[nH]2)CC1 |  | -5.72% (inactive)
Cc1cccc(-n2c(O)c(/C=N/Nc3nc4c(c(=O)n(C)c(=O)n4C)n3C)c(=O)[nH]c2=S)c1 | 0.891 µM (active) | 
CCN1CCc2ccccc2C1 |  | -0.241% (inactive)
CCC(C)n1c(O)c(C=NCCc2ccccc2)c(=O)[nH]c1=S (stereo not drawn) |  | -0.764% (inactive)
Cn1c(O)c(/C=N/N2CCOCC2)c(=O)[nH]c1=S |  | 21.1% (inactive)
COc1cccc(C(=O)N2CCC3(CC2)OCCO3)c1 |  | 2.46% (inactive)
COCc1cc(OC(=O)N(C)C)nc(-c2ccc(C)c(Cl)c2)n1 |  | -1.64% (inactive)
C=CCn1c(O)c(C(C)=Nc2ccc3c(c2)CCC3)c(=O)[nH]c1=O |  | -1.69% (inactive)
CN1C(=O)C(=Cc2cccnc2)C(=O)N(C)C1=O |  | -6.91% (inactive)
COCc1cc(OC(=O)N(C)C)nc(-c2ccccc2)n1 |  | 0.677% (inactive)
CC(C)C[C@H]1C(=O)N2CCCC2[C@]2(O)O[C@](NC(=O)[C@@H]3C=C4c5cccc6[nH]cc(c56)CC4N(C)C3)(C(C)C)C(=O)N12 (stereo partly drawn) | 7.91 µM (active) and 7.05 µM (active) | 
CCCCn1c(O)c(/C=N/N2CCOCC2)c(=O)[nH]c1=S |  | -5.68% (inactive)
CC[n+]1c(-c2ccccc2)c2cc(N)ccc2c2ccc(N)cc21 | 0.499 µM (active) | 
CC[N+](C)(CC)CCC[n+]1c(-c2ccccc2)c2cc(N)ccc2c2ccc(N)cc21 | 1.12 µM (active) | 
Cn1c(O)c(C(=Nc2ccc(F)cc2)c2ccccc2Cl)c(=O)n(C)c1=O |  | -4.1% (inactive)
CC(C)[C@H]1C(=O)N2CCC[C@H]2[C@]2(O)O[C@](NC(=O)[C@@H]3C=C4c5cccc6[nH]cc(c56)C[C@H]4N(C)C3)(C(C)C)C(=O)N12 | 6.87 µM (active) | 
Cc1cccc(N2C(=O)NC(=O)/C(=C\c3ccc(N4CCOCC4)cc3)C2=O)c1 |  | -4.52% (inactive)

SMILES | Potency | activity, negative = inhibition
CCCCCCn1c(O)c(/C=N/N2CCCCCC2)c(=O)[nH]c1=O |  | -0.075% (inactive)
C=CCn1c(O)c(C(C)=NCC2CCCO2)c(=O)[nH]c1=O (stereo not drawn) |  | 1.56% (inactive)
Cc1cc(OC(=O)N(C)C)nc(-c2ccc(C)c(Cl)c2)n1 |  | -1.54% (inactive)
Cn1c(O)c(C(=Nc2ccc(F)cc2)c2ccccc2)c(=O)n(C)c1=O |  | -2.33% (inactive)
CCn1nc(-c2ccccc2)nc2c(=O)n(C)c(=O)nc1-2 | 1.12 µM (active) | 
CCC(=NCc1cccnc1)c1c(O)n(-c2ccccc2C)c(=O)[nH]c1=O |  | 0.638% (inactive)
O=C1C=CC(=O)c2c(O)cccc21 | 4.47 µM (active) | 
O=c1c2ccccc2nc(Cc2cccc([N+](=O)[O-])c2)n1-c1ccc(O)cc1 |  | -8.58% (inactive)
Cc1onc(-c2c(Cl)cccc2Cl)c1C(=O)Nc1ccc2c(C(F)(F)F)cc(=O)oc2c1 |  | -2.82% (inactive)
N=Cc1c(O)n(-c2ccccc2)c(=O)n(-c2ccccc2)c1=O |  | -3.79% (inactive)
CC(C)(C)n1cc(C(=O)c2ccccc2)cc1-c1ccccc1 |  | -0.565% (inactive)
COc1cc(CN=Cc2c(O)n(C(C)(C)C)c(=O)[nH]c2=O)cc(OC)c1 |  | 1.63% (inactive)
CCCC(=O)c1cc(CP(=O)(OCC)OCC)oc1C |  | -4.76% (inactive)
CCC(=NCc1ccco1)c1c(O)n(-c2ccccc2C)c(=O)[nH]c1=O |  | -0.548% (inactive)
Clc1ccccc1CN1CCN(c2cccc3[nH]ccc23)CC1 |  | -13.4% (inactive)
Cn1c(O)c(C=NCCN2CCN(C(=O)Nc3ccccc3)CC2)c(=O)n(C)c1=O |  | -4.64% (inactive)
CNC(=O)O/N=C(\C)Cc1nnn(-c2cc(C)on2)n1 |  | -1.93% (inactive)
CCC(=NCc1cc(OC)cc(OC)c1)c1c(O)n(C2CCCCC2)c(=O)[nH]c1=O |  | 9.95% (inactive)
CCOC(=O)[C@]1(C#N)[C@@H]2C=CC(C(N)=O)=CN2[C@@H](C(N)=O)[C@@H]1c1ccc(F)cc1 |  | -22% (inactive)
CC1CN=C(Nc2ccc(F)c(Cl)c2)S1 (stereo not drawn) |  | -8.96% (inactive)
CC(C)OP(=O)(Oc1ccc(C(O)C(Cl)(Cl)Cl)cc1)OC(C)C (stereo not drawn) |  | -0.79% (inactive)
C[C@H]1CC[C@H]2NCCN[C@H]2C1 |  | 4.76% (inactive)
CCN1CCN(c2nc([N+](=O)[O-])nn2C)CC1 |  | -0.501% (inactive)
